From PubChem BioAssay come the findings set out here.

Calls of active or inactive are those of the source.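 How the source made its calls, unless noted: active means inhibition over a set limit, the all-compound mean plus 3 SD, in both replicate runs; inconclusive means over that limit in just one replicate run; inactive means at or under that limit in both runs.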

The inhibition is the drop in the measured response relative to a control, in per cent.

One test can be described thus: inhibitors of the yeast RAM network, pilot screen, dse1pr::URA3 reporter, 5-FOA selection (AID 869).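 Further: 0% = DMSO wells with no growth and 100% = 10 µM 1-NA-PP1 with full growth; RAM network block rescues cells from 5-FOA so hits raise OD615 growth.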 To be noted: S. cerevisiae dse1pr::URA3 5-FOA growth, OD615, 2 d; at 10 µM; hits give high values; strain carries analog-sensitive mutant Cbk1 kinase.
Take `COCCCNC(=O)c1ccc(CS(=O)(=O)c2ccc(OC)cc2)o1`: the inhibition was 0.405% (inactive).

Regarding `O=C(c1ccc(CSCc2ccccc2F)o1)N1CCN(c2ccc(N3CCOCC3)nn2)CC1`, the inhibition was 1.54% (inactive).

`COCCOC(=O)c1[nH]c2c(c1C)C(=O)CC(c1ccco1)C2` (stereo not given): the inhibition was 2.79% (inactive).

Take `CCOC(=O)CSc1nnc(Cn2c(=O)sc3ccccc32)n1C`: the inhibition is 0.27% (inactive).

As for `CCCC(=O)C1=C(N(C)c2ccccc2)CC(C)(C)C(C(=O)OC)C1=O` (stereo not given), the inhibition is -0.705% (inactive).

As for `CC1(C)CC(=O)N(CC(=O)NCc2ccccc2)c2ccccc2S1(=O)=O`, the inhibition was 0.485% (inactive).

As for `CCOc1cc(C2NC(=O)NC(O)(C(F)(F)F)C2C(=O)c2ccccc2)ccc1OC` (stereo not given), the inhibition was 0.24% (inactive).

For `Cn1c(C(=O)NCCN2CCN(c3ccccc3F)CC2)cc2c(=O)n(C)c3ccccc3c21`, the inhibition was 0.115% (inactive).

Regarding `Cc1cc2ccccc2n1CCNC(=O)C1CC1`, the inhibition is 0.66% (inactive).

`Cc1cccc(NC(=O)CS(=O)(=O)c2cn(C)c3ccccc23)c1`: the inhibition is 1.98% (inactive).

With `COc1nnc(-c2ccc(C)c(S(=O)(=O)NCCO)c2)c2ccccc12`, the inhibition is -0.06% (inactive).

For `COc1ccc(-c2cnc(SCC(=O)Nc3ccc4c(c3)OCO4)n2Cc2ccco2)cc1`, the inhibition was 1.66% (inactive).

In the case of `Cn1cnc2cc(NC(=O)c3ccc(Cl)cc3)ccc21`, the inhibition is 0.75% (inactive).

`CC1CCc2nn(CC(=O)Nc3ccc(F)cc3F)cc2C1` (stereo not given): the inhibition is 2.21% (inactive).

With `Cc1ccc(-c2noc(CN3CCN(c4ccccc4F)CC3)n2)cc1`, the inhibition is -0.38% (inactive).

On to `Cc1ccc(NC(=O)c2cc(-c3ccc(C)o3)nc3ccccc23)nc1`, for which the inhibition is 1.21% (inactive).

For the compound `Cc1nnc(N2C(=O)C(O)=C(C(=O)c3ccco3)C2c2ccc(F)cc2)s1` (stereo not given), the inhibition was 0.21% (inactive).

As for `COc1ccccc1N(CC(=O)Nc1cccnc1)S(C)(=O)=O`, the inhibition is 2.62% (inactive).

`CCCc1cc(C(=O)Nc2ccccc2SC)no1`: the inhibition is 0.2% (inactive).

With `O=C(CSc1nc2c(c(=O)n1-c1ccc(F)cc1)SCC2)NCC1CCCO1` (stereo not given), the inhibition is 1.46% (inactive).

For `COc1ccc(-c2nc(C)c(C(C)=O)n2O)cc1OC`, the inhibition is 1.42% (inactive).

Consider `C=CCOC(=O)COc1ccc2c(C)c(C)c(=O)oc2c1C`, for which the inhibition is 1% (inactive).

For the compound `CN(C)CCCNC(=O)CCC1CCCCC1`, the inhibition is 0.2% (inactive).

For the compound `CC(C)(O)C#Cc1ccc(C(=O)N2CCN(C(=O)c3ccco3)CC2)cc1`, the inhibition is 0.66% (inactive).

On to `Nc1cccc2c1C(=O)N(c1ccccc1)C2=O`, for which the inhibition is 1.5% (inactive).

`COc1ccc(N2CCN(CCNC(=O)CCS(=O)(=O)c3cccc4nsnc34)CC2)cc1`: the inhibition is 0.835% (inactive).

As for `CCOC(=O)CCc1c(C)nc2cc(-c3ccc(F)cc3)[nH]n2c1=O`, the inhibition is 1.8% (inactive).

In the case of `O=C1CC(c2cccnc2)c2cc3c(cc2N1)OCO3` (stereo not given), the inhibition was 1.17% (inactive).

`COc1ccccc1CNC(=O)C1CCCN(S(=O)(=O)c2cccc3cccnc23)C1` (stereo not given): the inhibition is 3.08% (inactive).

Turning to `Oc1c(C(c2ccccc2)N2CCc3ccccc3C2)sc2ncnn12` (stereo not given), the inhibition was 1.78% (inactive).

Turning to `O=C(NCCc1c[nH]c2ccccc12)c1cnc2n(c1=O)CCS2`, the inhibition is 0.62% (inactive).

Turning to `CC(NC(=O)c1cc2c(=O)n(C)c3ccccc3c2n1C)c1ccc2c(c1)OCCO2` (stereo not given), the inhibition was 0.645% (inactive).

In the case of `CCOC(=O)c1ccc(-n2c(C)nc3c(cnn3-c3ccccc3C)c2=O)cc1`, the inhibition was 1.17% (inactive).

On to `COc1ccc(CCNC(=O)CSc2nnnn2-c2ccccc2OC)cc1OC`, for which the inhibition is 1.64% (inactive).

With `CCCSc1nnc(N2C(=O)CC(c3ccsc3)C3=C2CCCC3=O)s1` (stereo not given), the inhibition is 0.25% (inactive).

In the case of `COC(=O)Cn1c(=O)c2c(nc3n2CC(C)CN3c2ccc(C)c(C)c2)n(C)c1=O` (stereo not given), the inhibition is 1.25% (inactive).

Consider `O=C(Nc1cccnc1)Nc1ccccn1`, for which the inhibition was 0.185% (inactive).

On to `CCn1cc(C(=O)NCc2ccccc2OC)c(=O)c2cc(S(=O)(=O)N(C)C)ccc21`, for which the inhibition was 1.88% (inactive).

For `CC1CCN(c2oc(-c3ccccc3F)nc2C#N)CC1`, the inhibition is 0.425% (inactive).

With `Clc1ccc(Nc2ncnc3c2cnn3-c2ccccc2)cc1`, the inhibition was 0.855% (inactive).

A further test is described as follows: RAM signaling pathway blockade in yeast – S. cerevisiae, Pdr1DBD-CYC8 efflux-inhibited sensitized strain, primary screen (AID 1298;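 active means RAM network inhibition above 8.4% in each of two replicates, 3 SD over the compound average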;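 further: 0% = DMSO untreated cells without growth and 100% = 10 µM 1-NA-PP1 full growth; higher means more yeast growth rescued from 5-FOA killing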). Particulars: S. cerevisiae cbk1-as DSE1-URA3 strain, 5-FOA growth OD615, 2 d; at 50 µM; hits give high values.
As to `COCCCNC(=O)c1ccc(CS(=O)(=O)c2ccc(OC)cc2)o1`, the RAM network inhibition is 1.46% (inactive).

With `O=C(c1ccc(CSCc2ccccc2F)o1)N1CCN(c2ccc(N3CCOCC3)nn2)CC1`, the RAM network inhibition is 2.93% (inactive).

`COCCOC(=O)c1[nH]c2c(c1C)C(=O)CC(c1ccco1)C2` (stereo not given): the RAM network inhibition was 2.52% (inactive).

Consider `CCOC(=O)CSc1nnc(Cn2c(=O)sc3ccccc32)n1C`, for which the RAM network inhibition is 3.51% (inactive).

In the case of `CCCC(=O)C1=C(N(C)c2ccccc2)CC(C)(C)C(C(=O)OC)C1=O` (stereo not given), the RAM network inhibition is 0.26% (inactive).

Regarding `CC1(C)CC(=O)N(CC(=O)NCc2ccccc2)c2ccccc2S1(=O)=O`, the RAM network inhibition is 3.51% (inactive).

As for `CCOc1cc(C2NC(=O)NC(O)(C(F)(F)F)C2C(=O)c2ccccc2)ccc1OC` (stereo not given), the RAM network inhibition is 0.2% (inactive).

`Cn1c(C(=O)NCCN2CCN(c3ccccc3F)CC2)cc2c(=O)n(C)c3ccccc3c21`: the RAM network inhibition was 0.11% (inactive).

As for `Cc1cc2ccccc2n1CCNC(=O)C1CC1`, the RAM network inhibition is 2.78% (inactive).

Regarding `Cc1cccc(NC(=O)CS(=O)(=O)c2cn(C)c3ccccc23)c1`, the RAM network inhibition is 4.28% (inactive).

Regarding `COc1nnc(-c2ccc(C)c(S(=O)(=O)NCCO)c2)c2ccccc12`, the RAM network inhibition was 2.58% (inactive).

Consider `COc1ccc(-c2cnc(SCC(=O)Nc3ccc4c(c3)OCO4)n2Cc2ccco2)cc1`, for which the RAM network inhibition is 0.61% (inactive).

`Cn1cnc2cc(NC(=O)c3ccc(Cl)cc3)ccc21`: the RAM network inhibition is -1.41% (inactive).

Regarding `CC1CCc2nn(CC(=O)Nc3ccc(F)cc3F)cc2C1` (stereo not given), the RAM network inhibition was -0.77% (inactive).

Consider `Cc1ccc(-c2noc(CN3CCN(c4ccccc4F)CC3)n2)cc1`, for which the RAM network inhibition is 3.79% (inactive).

Take `Cc1ccc(NC(=O)c2cc(-c3ccc(C)o3)nc3ccccc23)nc1`: the RAM network inhibition is 0.74% (inactive).

On to `Cc1nnc(N2C(=O)C(O)=C(C(=O)c3ccco3)C2c2ccc(F)cc2)s1` (stereo not given), for which the RAM network inhibition was 0.57% (inactive).

For the compound `COc1ccccc1N(CC(=O)Nc1cccnc1)S(C)(=O)=O`, the RAM network inhibition is 3.47% (inactive).

In the case of `CCCc1cc(C(=O)Nc2ccccc2SC)no1`, the RAM network inhibition was 1.56% (inactive).

For `O=C(CSc1nc2c(c(=O)n1-c1ccc(F)cc1)SCC2)NCC1CCCO1` (stereo not given), the RAM network inhibition was 5.77% (inactive).

As to `COc1ccc(-c2nc(C)c(C(C)=O)n2O)cc1OC`, the RAM network inhibition was 2.4% (inactive).

Take `C=CCOC(=O)COc1ccc2c(C)c(C)c(=O)oc2c1C`: the RAM network inhibition was 2.98% (inactive).

For the compound `CN(C)CCCNC(=O)CCC1CCCCC1`, the RAM network inhibition was 6.01% (inactive).

For `CC(C)(O)C#Cc1ccc(C(=O)N2CCN(C(=O)c3ccco3)CC2)cc1`, the RAM network inhibition is 2.19% (inactive).

On to `Nc1cccc2c1C(=O)N(c1ccccc1)C2=O`, for which the RAM network inhibition is 0.47% (inactive).

Turning to `COc1ccc(N2CCN(CCNC(=O)CCS(=O)(=O)c3cccc4nsnc34)CC2)cc1`, the RAM network inhibition was 5.62% (inactive).

As for `CCOC(=O)CCc1c(C)nc2cc(-c3ccc(F)cc3)[nH]n2c1=O`, the RAM network inhibition is 1.51% (inactive).

For `O=C1CC(c2cccnc2)c2cc3c(cc2N1)OCO3` (stereo not given), the RAM network inhibition is 0.51% (inactive).

As for `COc1ccccc1CNC(=O)C1CCCN(S(=O)(=O)c2cccc3cccnc23)C1` (stereo not given), the RAM network inhibition is 6.37% (inactive).

With `Oc1c(C(c2ccccc2)N2CCc3ccccc3C2)sc2ncnn12` (stereo not given), the RAM network inhibition is 4.48% (inactive).

As for `O=C(NCCc1c[nH]c2ccccc12)c1cnc2n(c1=O)CCS2`, the RAM network inhibition is 6.77% (inactive).

In the case of `CC(NC(=O)c1cc2c(=O)n(C)c3ccccc3c2n1C)c1ccc2c(c1)OCCO2` (stereo not given), the RAM network inhibition is 3.77% (inactive).

Take `CCOC(=O)c1ccc(-n2c(C)nc3c(cnn3-c3ccccc3C)c2=O)cc1`: the RAM network inhibition was 2.95% (inactive).

In the case of `COc1ccc(CCNC(=O)CSc2nnnn2-c2ccccc2OC)cc1OC`, the RAM network inhibition is 6.51% (inactive).

`CCCSc1nnc(N2C(=O)CC(c3ccsc3)C3=C2CCCC3=O)s1` (stereo not given): the RAM network inhibition was 7.67% (inactive).

On to `COC(=O)Cn1c(=O)c2c(nc3n2CC(C)CN3c2ccc(C)c(C)c2)n(C)c1=O` (stereo not given), for which the RAM network inhibition was 4.14% (inactive).

As to `O=C(Nc1cccnc1)Nc1ccccn1`, the RAM network inhibition was 0.51% (inactive).

Consider `CCn1cc(C(=O)NCc2ccccc2OC)c(=O)c2cc(S(=O)(=O)N(C)C)ccc21`, for which the RAM network inhibition was 2.36% (inactive).

Take `CC1CCN(c2oc(-c3ccccc3F)nc2C#N)CC1`: the RAM network inhibition was 2.79% (inactive).

As to `Clc1ccc(Nc2ncnc3c2cnn3-c2ccccc2)cc1`, the RAM network inhibition is -0.47% (inactive).
